Laboratory results as given in PubChem BioAssay (Tox21).
Results filed as inconclusive are left out. Active and inactive are the calls of the source. Unless noted, calls come from the whole dose curve; as a rule, active = well fitted curve in the direction sought with a large enough effect in the repeat runs; inconclusive = weak or mixed curves; inactive = no such curve, though single readings can be large; an effect the other way counts as inactive or inconclusive.

What was measured:
[1] = A CellTox Green Cytotoxicity Assay to monitor cytotoxicity in HepG2 cells - 8 hour (AID 1224890); note: nearly all actives have a fitted effect of over 45% in size
Method in brief: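 Using 1536-well format, dye-containing HepG2 suspension was seeded, allowed 5 h at 37 C/5% CO2, dosed by pintool with compounds, positive and negative controls, and imaged for fluorescence across 40 h.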

[2] = qHTS assay to identify small molecule antagonists of the estrogen receptor alpha (ER-alpha) signaling pathway using the BG1 cell line in the presence of 0.1 nM 17-beta-estradiol - cell viability counter screen (AID 1259241); note: nearly all actives have a fitted effect of over 40% in size; note: potency is the fitted concentration of half-maximal effect
Method in brief: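 Estradiol-stimulated (0.1 nM) VM7Luc4E2 cells exposed to compounds 22 hr; viability measured by fluorescence of cleaved CellTiter-Fluor substrate after 30 min.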

[3] = qHTS assay to identify small molecule antagonists of the androgen receptor (AR) signaling pathway using the MDA cell line in the presence of 0.5 nM R1881 - cell viability counter screen (AID 1259242); note: nearly all actives have a fitted effect of over 45% in size
Method in brief: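 Viability of MDA-kb2 cells was multiplexed with the luciferase AR readout; after 16 hr with compounds and R1881 at 0.5 nM final, CellTiter-Fluor fluorescence was recorded.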

[4] = qHTS assay to identify small molecule HDAC inhibitors (AID 1259364);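 note: wild-type HCT-116 cells with endogenous class I/II HDAC activity; top concentration of the series differs between compounds; nearly all actives have a fitted effect of over 45% in size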
Method in brief: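 Read-out: luminescence of HDAC-Glo I/II reagent, 30 min RT, reflecting class I/II deacetylase activity in whole HCT-116 cells pre-exposed 2 h to DMSO-dissolved compounds.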

[5] = qHTS assay to identify small molecule HDAC inhibitors - cell viability counter screen (AID 1259365); note: series mostly up to about 92 µM; nearly all actives have a fitted effect of over 50% in size
Method in brief: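 After overnight seeding at 1,500 cells per well, wild-type HCT-116 cultures took up compounds in DMSO for 2hr at 37 C. Viable cell content came from luminescence with CellTiter-Glo.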

[6] = qHTS assay to identify small molecule agonists of the sonic hedgehog signaling (Shh) pathway - cell viability counter screen (AID 1259366); note: nearly all actives have a fitted effect of over 50% in size; note: potency is the fitted concentration of half-maximal effect
Method in brief: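 Same-well cytotoxicity read. Gli1-Luc reporter 3T3 cells; compounds 24hr, 37C/5% CO2; CellTiter-Fluor fluorescence.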

[7] = qHTS assay to identify small molecule antagonists of the sonic hedgehog signaling (Shh) pathway - cell viability counter screen (AID 1259367); note: nearly all actives have a fitted effect of over 55% in size; note: potency is the fitted concentration of half-maximal effect
Method in brief: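 Seed 3T3 Gli1-Luc cells at 2,000 per well; incubate 4 hr; add compound in DMSO, then conditioned medium; incubate at 37C with 5% CO2; add CellTiter-Fluor after 23 hr; read fluorescence 1 hr later.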

[8] = qHTS assay to identify small molecule agonists of the sonic hedgehog signaling (Shh) pathway (AID 1259368; calls by dose curve;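 note: NIH/3T3-derived 3T3Gli1-Luc cells carrying a stable Gli1-driven firefly luciferase reporter; series mostly up to about 92 µM; nearly all actives have a fitted effect of over 15% in size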)
Method in brief: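 A Gli1 transcriptional response element controlled firefly luciferase in 3T3Gli1-Luc cells. Compounds and a positive control were added 4 hr after plating, and cells were incubated a further 24 hr at 37 C before luminescence detection.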

[9] = qHTS assay to identify small molecule antagonists of the sonic hedgehog signaling (Shh) pathway (AID 1259369; calls by dose curve; note: nearly all actives have a fitted effect of over 45% in size; note: potency is the fitted concentration of half-maximal effect)
Method in brief: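 For antagonist detection, the reporter line received test compounds together with conditioned medium, incubated 24hr at 37 C, 5% CO2, then luminescence was recorded following 30min room-temperature luciferase reagent incubation.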

[10] = biological target: Estrogen receptor beta (Homo sapiens) (UniProt Q92731); assay: qHTS assay to identify small molecule agonists of the estrogen receptor beta (ER-beta) signaling pathway (AID 1259377; active = well fitted activation curve with a large enough effect in the signal ratio in the repeat runs, not every such curve was filed as active; the % refers to the signal ratio)
Method in brief: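 Read-out: beta-lactamase FRET fluorescence. Cell line: ER-beta-UAS-bla HEK293T in 2% charcoal-stripped FBS. Exposure: 16 hr at 37C. Substrate step: 2 h at room temperature.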

[11] = biological target: Estrogen receptor beta (Homo sapiens) (UniProt Q92731); assay: qHTS assay to identify small molecule antagonists of the estrogen receptor beta (ER-beta) signaling pathway (AID 1259378; active = well fitted inhibition curve with a large enough effect in the signal ratio in the repeat runs, not every such curve was filed as active; the % refers to the signal ratio)
Method in brief: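 ER-beta-UAS-bla HEK293T cells in 2% charcoal-stripped FBS medium treated with compound plus 1nM final 17-beta-estradiol for 16 hr at 37C. Beta-lactamase reporter read by FRET substrate fluorescence after 2 hours at room temperature.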

[12] = qHTS assay to identify small molecule agonists of the androgen receptor (AR) signaling pathway in the presence of an antagonist - cell viability counter screen (AID 1259379);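 note: MDA-kb2 human breast cancer cells carrying an MMTV luciferase reporter; series mostly up to about 92 µM; nearly all actives have a fitted effect of over 25% in size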
Method in brief: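 Seed MDA-kb2 at 3,000 cells/well; incubate 5 hr, 37C, 0% CO2. Add nilutamide to 3.0uM final, then pin compounds at 15 concentrations. Incubate 16 hr. Add CellTiter-Fluor at 15 hr, read fluorescence after 1 hr.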

[13] = qHTS assay to identify small molecule agonists of the estrogen receptor beta (ER-beta) signaling pathway - cell viability counter screen (AID 1259380); note: nearly all actives have a fitted effect of over 30% in size; note: potency is the fitted concentration of half-maximal effect
Method in brief: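 CellTiter-Glo read, 30 min RT, same wells as bla assay; cells ER-beta-UAS-bla HEK293T; 16 hr compound, 37C; medium 2% charcoal-stripped FBS.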

[14] = qHTS assay to identify small molecule antagonists of the estrogen receptor beta (ER-beta) signaling pathway - cell viability counter screen (AID 1259382); note: series mostly up to about 92 µM; nearly all actives have a fitted effect of over 55% in size
Method in brief: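 In this multiplexed counter screen, cells were seeded at 2,000 per well in medium with 2% charcoal-stripped FBS and incubated 6 hr before compound and 1nM final E2 were added. Sixteen hours later, ATP-based luminescence reported viability.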

[15] = qHTS assay to identify small molecule agonists or antagonists of the thyroid stimulating hormone receptor (TSHR) signaling pathway - wild type cell line counter screen (AID 1259384; calls by dose curve)
Method in brief: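 Wild-type Hek293 cells, 800/well, 18 h at 37C, then compound with Ro20-1724 for 30 min RT. cAMP by HTRF (cAMP-d2/anti-cAMP cryptate), 1 h RT, fluorescence read. 15 concentrations, triplicates.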

[16] = qHTS assay to identify small molecule phospholipidosis (PLD) inducers (AID 1259344; active = well fitted curve in the direction sought with a large enough effect; an effect the other way counts as inactive or inconclusive)
Method in brief: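 Quantitative HTS in HepG2: compound plus LipidTOX Red dye for 24 h, paraformaldehyde fixation with Hoechst 33342, widefield high-content imaging; amiodarone as positive and DMSO as negative control.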

[17] = biological target: Estrogen receptor (Homo sapiens) (UniProt P03372); assay: qHTS assay to identify small molecule agonists of the estrogen receptor alpha (ER-alpha) signaling pathway in the presence of an antagonist (AID 1259383; calls by dose curve; note: top concentration of the series differs between compounds; nearly all actives have a fitted effect of over 15% in size)
Method in brief: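 Stably transfected VM7Luc4E2 reporter cells, kept 5 days in charcoal-stripped serum, received ICI-182,780 at 10.0nM final before compound addition. Following 22hr incubation at 37C and 5% CO2, luciferase signal was read by luminescence.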

Measured: Potency

Chain of Estrogen receptor (Homo sapiens) (P03372 whole entry, looked up): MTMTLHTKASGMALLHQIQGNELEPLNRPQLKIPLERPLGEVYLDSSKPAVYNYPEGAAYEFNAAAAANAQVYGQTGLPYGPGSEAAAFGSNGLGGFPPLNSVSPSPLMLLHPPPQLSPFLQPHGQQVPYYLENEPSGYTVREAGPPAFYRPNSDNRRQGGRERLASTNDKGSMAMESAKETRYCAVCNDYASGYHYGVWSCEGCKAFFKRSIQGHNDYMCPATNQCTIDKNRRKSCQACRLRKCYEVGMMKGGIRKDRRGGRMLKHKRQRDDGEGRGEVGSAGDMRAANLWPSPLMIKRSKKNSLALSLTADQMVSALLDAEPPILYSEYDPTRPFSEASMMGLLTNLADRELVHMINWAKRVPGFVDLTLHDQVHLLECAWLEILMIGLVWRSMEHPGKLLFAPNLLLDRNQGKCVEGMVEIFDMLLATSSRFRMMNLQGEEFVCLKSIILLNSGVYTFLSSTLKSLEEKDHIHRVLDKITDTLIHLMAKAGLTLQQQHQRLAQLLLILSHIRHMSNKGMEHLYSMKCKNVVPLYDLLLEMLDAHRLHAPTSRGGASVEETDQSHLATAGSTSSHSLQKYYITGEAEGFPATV
Chain of Estrogen receptor beta (Homo sapiens) (Q92731 whole entry, looked up): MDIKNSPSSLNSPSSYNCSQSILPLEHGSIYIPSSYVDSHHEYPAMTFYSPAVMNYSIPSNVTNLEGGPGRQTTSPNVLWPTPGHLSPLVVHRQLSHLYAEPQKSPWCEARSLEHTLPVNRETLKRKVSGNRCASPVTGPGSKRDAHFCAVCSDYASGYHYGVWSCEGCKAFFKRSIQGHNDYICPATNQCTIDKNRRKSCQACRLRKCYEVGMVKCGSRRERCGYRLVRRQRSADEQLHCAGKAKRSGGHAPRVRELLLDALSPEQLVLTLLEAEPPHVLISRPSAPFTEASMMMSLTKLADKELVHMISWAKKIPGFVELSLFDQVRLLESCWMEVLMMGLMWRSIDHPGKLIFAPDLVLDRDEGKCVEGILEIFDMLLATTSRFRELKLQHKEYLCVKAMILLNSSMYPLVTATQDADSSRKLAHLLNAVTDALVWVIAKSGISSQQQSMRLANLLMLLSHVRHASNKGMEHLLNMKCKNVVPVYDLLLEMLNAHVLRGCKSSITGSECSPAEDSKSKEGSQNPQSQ

Cc1cc(CCC(=O)OCCOCCOCCOC(=O)CCc2cc(C)c(O)c(C(C)(C)C)c2)cc(C(C)(C)C)c1O
not listed: [16] | [17]
inactive: all other assays above

CC1=CC[C@@]23C[C@@H]1C(C)(C)[C@@H]2CC[C@H]3C
not listed: [16] | [17]
inactive: all other assays above

Nc1nc2ccc(OC(F)(F)F)cc2s1
not listed: [4] | [17]
inactive: all other assays above

O=C(O)CNC(=O)c1ccccc1I
not listed: [15]
inactive: all other assays above

CCN(CC)CCNC(=O)c1cc(Cl)c(N)cc1OC
not listed: [16]
inactive: all other assays above

CC(O)Cn1cnc2c1c(=O)n(C)c(=O)n2C (centres undefined)
not listed: [15] | [16] | [17]
inactive: all other assays above

Cc1ccc(Nc2c(F)cccc2Cl)c(CC(=O)O)c1
active: [13] 26.6 µM
not listed: [10] | [11] | [14]
inactive: all other assays above

CSSc1ccoc1C
not listed: [15] | [16] | [17]
inactive: all other assays above

Nc1ccc(S(=O)(=O)NCc2ccccc2)cc1
not listed: [13] | [17]
inactive: all other assays above

CC[C@H]1OC(=O)[C@H](C)[C@@H](O[C@H]2C[C@@](C)(OC)[C@@H](O)[C@H](C)O2)[C@H](C)[C@@H](O[C@@H]2O[C@H](C)C[C@H](N(C)C)[C@H]2O)[C@](C)(O)C[C@@H](C)/C(=N\OCOCCOC)[C@H](C)[C@@H](O)[C@]1(C)O
active: [2] 10.2 µM | [6] 5.09 µM | [7] 8.07 µM | [9] 12.8 µM
not listed: [10] | [11]
inactive: all other assays above

CCNc1nc(N)nc(Cl)n1
not listed: [16] | [17]
inactive: all other assays above
